PMC10668032, “Altered binding affinity of SIX1-Q177R correlates with enhanced WNT5A and WNT pathway effector expression in Wilms tumor”
Whole data set: some 33,000 sequences, median “e-score” near -0.053, cut for the highest 2% near 0.38. The entries come from a sample that favours the highest values as a whole.

Molecular target: T1, SIX1 homeodomain (reference allele) (human, UniProt Q15475 108-198)
T1 sequence: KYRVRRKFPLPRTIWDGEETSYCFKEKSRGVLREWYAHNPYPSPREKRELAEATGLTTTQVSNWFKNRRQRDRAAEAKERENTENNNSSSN
Experiment: universal protein binding microarray; Universal all-10-mer PBM (8x60K, AMADID 030236), 300 nM GST-tagged protein, Alexa Fluor 488 anti-GST; buffer, salt, pH and temperature not stated (as in Berger); high values mean tight binding
Details: protein: ivt; tags: N-terminal GST; dsDNA, one strand shown
Method in brief: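 Binding of GST-tagged homeodomains is given as 8-mer E-scores from the Universal PBM Analysis Suite. The proteins were produced by in vitro transcription/translation, quantified by anti-GST western blot against a recombinant GST standard curve, and applied in duplicate at 300 nM final concentration to universal 'all 10-mer' protein binding microarrays (8×60K format).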

Sequence	binding signal [E-score]
AGGATACC	0.457 ± 0.00534
CCGGGAGA	0.177 ± 0.081
ATATCTAG	0.285 ± 0.0844
CGTCTCAA	0.286 ± 0.0622
AATACATA	0.242 ± 0.0372
ATATCCAC	0.395 ± 0.0197
GCGGTGTA	0.336 ± 0.0311
GATACGAC	0.382 ± 0.0127
ATATGTAG	0.151 ± 0.0301
GATATTCA	0.232 ± 0.0803
ACCGGGAT	0.313 ± 0.0258
GATCAATC	0.366 ± 0.0109
AGATCCAA	0.204 ± 0.00278
ATACGTCG	0.284 ± 0.0738
GGAACACC	0.187 ± 0.018
GAAGATAC	0.354 ± 0.0356
TAGGCGAA	0.164 ± 0.00529
AATACCTA	0.289 ± 0.0733
ATCGTTGC	0.202 ± 0.04
ATATGACG	0.227 ± 0.0466
ATCTCCAC	0.204 ± 0.00599
GATAGTAA	0.221 ± 0.00274
GCATATGA	0.167 ± 0.0211
ATCTGTAC	0.221 ± 0.0203
CTAGATAG	0.197 ± 0.0328

Sequence	binding signal [E-score]
TAACACCA	0.299 ± 0.0116
AAGGTATG	0.201 ± 0.00407
GGTTGATA	0.384 ± 0.0228
GCAATATA	0.16 ± 0.0581
CATCCGAC	0.209 ± 0.0838
TGGGATAA	0.176 ± 0.0405
ATGATAAT	0.168 ± 0.0146
GTGATCAA	0.236 ± 0.0408
ATCCGCTC	0.377 ± 0.0055
ATGATCGC	0.265 ± 0.0383
GCGATCGA	0.199 ± 0.0473
GAAGGATC	0.39 ± 0.012
ATCTGCCC	0.182 ± 0.0131
ATGTATAG	0.217 ± 0.0184
CCGATAGG	0.348 ± 0.0522
AAGAGTAT	0.277 ± 0.117
AGACCCCG	0.23 ± 0.085
CACGGATA	0.397 ± 0.0101
GACACCGC	0.398 ± 0.0204
CTTATCCC	0.235 ± 0.0469
GATCGCGA	0.3375 ± 0.00196
GATACTCC	0.45 ± 0.00694
GCCAGATA	0.213 ± 0.0509
ATCGTTGG	0.205 ± 0.01
CAGGTATA	0.276 ± 0.0442

Sequence	binding signal [E-score]
AGAGTGTA	0.223 ± 0.0204
ATAGTAGC	0.187 ± 0.0294
AATATCCG	0.317 ± 0.0622
ACCCGTAT	0.391 ± 0.00477
CTACCATA	0.167 ± 0.0746
AGACGGGA	0.2 ± 0.0154
GATCATAC	0.3778 ± 0.00307
GAGTAGAC	0.214 ± 0.0128
CGGATAAC	0.339 ± 0.0303
GTGTATCA	0.4623 ± 0.00404
CAGTGTCA	0.249 ± 0.0216
ACAGGATC	0.283 ± 0.00359
GGATAAAA	0.166 ± 0.106
ATCGCGAT	0.334 ± 0.0159
ATATGAGC	0.208 ± 0.0956
AATATCAG	0.225 ± 0.129
ATCGATAG	0.2745 ± 0.00192
CAACTATC	0.168 ± 0.0786
ACCGATCA	0.2912 ± 0.000771
ACACCCAA	0.331 ± 0.0548
ATATAGCC	0.25 ± 0.032
ATCGGCTG	0.167 ± 0.0425
AGACTATA	0.204 ± 0.0102
CATATCCG	0.426 ± 0.0135
ATCACGCC	0.26 ± 0.00476

Sequence	binding signal [E-score]
GGGCTCAC	0.268 ± 0.0467
GCTGAGAC	0.214 ± 0.0303
AAGTATCC	0.388 ± 0.0363
CGATATAG	0.362 ± 0.0306
ACCGATGA	0.17 ± 0.0208
ACGTATCT	0.339 ± 0.0607
CGTAATCC	0.276 ± 0.00776
GTAGTATA	0.267 ± 0.0665
CACATATC	0.404 ± 0.0155
AGATCGGA	0.255 ± 0.00445
ATCCGTCG	0.239 ± 0.00454
CCGTAATA	0.205 ± 0.0335
ATACTGCC	0.3133 ± 0.000361
CCGATCCC	0.412 ± 0.0499
ACGATCAT	0.186 ± 0.0246
AATACGTA	0.237 ± 0.0731
CATATCAC	0.446 ± 0.0382
CGATACCA	0.455 ± 0.0104
AAGTATAT	0.184 ± 0.103
ACCTGCTA	0.2283 ± 0.000693
CAGGTGTC	0.394 ± 0.0354
AAATACCG	0.178 ± 0.0267
ACACCCAC	0.221 ± 0.0764
ACCGGTAT	0.37 ± 0.0044
ACGATATA	0.296 ± 0.0641

Sequence	binding signal [E-score]
GCTGATAC	0.459 ± 0.00926
CTGAGATC	0.253 ± 0.0174
GATGGGGA	0.191 ± 0.049
CGGGATAC	0.408 ± 0.0263
CGGGTGTA	0.265 ± 0.0586
ACGTATCA	0.474 ± 0.0189
GGGATACC	0.455 ± 0.0274
GAGCGATC	0.279 ± 0.0379
ATAGGAGA	0.185 ± 0.0295
AAGATCGC	0.211 ± 0.00754
ACCACACC	0.174 ± 0.038
TATAGGGA	0.206 ± 0.00286
GGATTCGA	0.212 ± 0.0426
AAAGTATA	0.173 ± 0.149
CAGATATG	0.315 ± 0.0384
TATCAATA	0.407 ± 0.0444
ATTACATC	0.248 ± 0.072
CGAGATAC	0.381 ± 0.00544
GATATATC	0.441 ± 0.0284
GAAGATAA	0.154 ± 0.0705
ATCAACAG	0.209 ± 0.0732
AGTATCTG	0.317 ± 0.0419
GTGTCGGA	0.322 ± 0.041
AAAGGGAT	0.253 ± 0.0943
GCACGATA	0.325 ± 0.00783

Sequence	binding signal [E-score]
CGCGACAC	0.254 ± 0.0327
CGATCCGA	0.396 ± 0.0357
ACCCGGAA	0.184 ± 0.00414
ATGCATGA	0.162 ± 0.0129
CCGCATCC	0.159 ± 0.0829
TCAGATCA	0.243 ± 0.0928
CGATCCTA	0.299 ± 0.00788
ATCCCCTA	0.374 ± 0.0124
AGATCTCA	0.262 ± 0.0503
CTGGTCTA	0.201 ± 0.0694
CGAGTATC	0.435 ± 0.0231
ATCATCAG	0.154 ± 0.0285
AGTTGATA	0.406 ± 0.0373
GGATACGA	0.36 ± 0.00395
CTTGACAC	0.244 ± 0.0534
CAGATATC	0.456 ± 0.0169
ATACGGTG	0.328 ± 0.012
CAGTATTA	0.295 ± 0.0164
CCGGATAG	0.361 ± 0.0142
AACCCGAT	0.25 ± 0.0182
CCCATCCC	0.154 ± 0.0727
CCTATCCG	0.316 ± 0.0172
ATACACGC	0.328 ± 0.00888
ATACATTG	0.218 ± 0.012
ATAGCCAA	0.218 ± 0.0447

Sequence	binding signal [E-score]
ATCGTGCA	0.16 ± 0.0147
CAGTGATC	0.382 ± 0.0157
AAGATACT	0.295 ± 0.0825
GTCGTATA	0.186 ± 0.0245
AGATACCG	0.37 ± 0.00507
GGATACCC	0.484 ± 0.00911
CATATCAG	0.436 ± 0.0183
GTTCGATA	0.324 ± 0.0131
AATATGCC	0.16 ± 0.0322
ATCACAGC	0.2757 ± 0.00158
GCTGTATA	0.232 ± 0.0591
AACGGTAT	0.234 ± 0.0543
ACACCCGG	0.344 ± 0.043
GATTATTA	0.209 ± 0.0336
ACTATCCC	0.294 ± 0.0143
CTATCTCA	0.256 ± 0.0685
CCGGTAAA	0.157 ± 0.034
GGCGTATA	0.179 ± 0.0032
AGATAGGA	0.175 ± 0.0479
AGATCAGG	0.284 ± 0.0116
ATCCGCCC	0.373 ± 0.0127
ATCAGTGG	0.261 ± 0.0178
